Source: PubChem BioAssay (NCATS)
“And” between values parts separate entries of the source, which are not always exact repeats. Equal values may be shown once. Inconclusive results are not listed. Entries that show only a call come without a potency. Values without a mark were called inactive. The source made the active and inactive calls. Calls come from the whole dose curve; as a rule, active = well fitted curve in the direction sought with a large enough effect; inconclusive = small, poorly fitted or top-dose-only effect, or another doubt; inactive = no such curve, though single readings can be large; an effect the other way counts as inactive or inconclusive.

Columns and labels:
[1] = target: Cellular tumor antigen p53 (Homo sapiens) (UniProt P04637); assay: Primary qHTS for small molecule compounds that upregulate eGFP-tagged delta133p53alpha (in N-terminal) cells. (AID 2060322); conditions: NCI-H358 eGFP-delta133p53alpha fluorescence, 24 h; activation: active compounds read high; note: nearly all actives have a fitted effect of over 75% in size; note: potency is the fitted concentration of half-maximal effect;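 for activation: cells pre-induced with doxycycline then dosed without doxycycline; series mostly up to about 56 µM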
Summary of the method: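 NCI-H358 cells pre-induced 24 h with 10 ng/ml doxycycline for eGFP-delta133p53alpha, plated dox-free and exposed 24 h at 37C to titrated compounds. Fixed, Hoechst-stained; gated GFP peak intensity by laser scanning cytometry, normalized to DMSO (0%) and 57.5 uM 5-azacytidine (100%).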

[2] = target: Aldehyde dehydrogenase, mitochondrial (Homo sapiens) (UniProt P05091); assay: qHTS for Inhibitors of the Aldehyde Dehydrogenase Family (ALDH2) Primary screen (AID 2061308); note: nearly all actives have a fitted effect of over 55% in size
[3] = qHTS for Inhibitors of the Aldehyde Dehydrogenase Family (ALDH1A2, ALDH1A3, ALDH2, ALDH3A1) (AID 2061307); note: nearly all actives have a fitted effect of over 50% in size; for potency: test system not described further here; potency is the fitted concentration of half-maximal effect
[4] = target: Retinaldehyde dehydrogenase 3 (Homo sapiens) (UniProt P47895); assay: qHTS for Inhibitors of the Aldehyde Dehydrogenase Family (ALDH1A3) Confirmatory screens (AID 2061311); note: nearly all actives have a fitted effect of over 60% in size; note: potency is the fitted concentration of half-maximal effect
[5] = target: Retinaldehyde dehydrogenase 3 (Homo sapiens) (UniProt P47895); assay: qHTS for Inhibitors of the Aldehyde Dehydrogenase Family (ALDH1A3) Validation screen (AID 2061312); note: nearly all actives have a fitted effect of over 45% in size; note: potency is the fitted concentration of half-maximal effect
[6] = target: Aldehyde dehydrogenase 1A1 (Homo sapiens) (UniProt P00352); assay: qHTS for Inhibitors of the Aldehyde Dehydrogenase Family (ALDH1A1) Confirmatory screens (AID 2061316); note: nearly all actives have a fitted effect of over 65% in size; note: potency is the fitted concentration of half-maximal effect
[7] = target: Retinaldehyde dehydrogenase 3 (Homo sapiens) (UniProt P47895); assay: qHTS for Inhibitors of the Aldehyde Dehydrogenase Family (ALDH1A3) Primary screen (AID 2061315); note: potency is the fitted concentration of half-maximal effect
[8] = target: Retinal dehydrogenase 2 (Homo sapiens) (UniProt O94788); assay: qHTS for Inhibitors of the Aldehyde Dehydrogenase Family (ALDH1A2) Confirmation screens (AID 2061314); note: nearly all actives have a fitted effect of over 65% in size; note: potency is the fitted concentration of half-maximal effect
[9] = BET inhibitor-based combinations targeting novel dependencies in MECOM-rearranged (r) AML: SET-2 cell line (AID 2202231); conditions: SET-2 AML cells viability, CellTiter-Glo luminescence, 48 h; viability: active compounds read low, series mostly up to about 46 µM; note: nearly all actives have a fitted effect of over 35% in size
Summary of the method: (§1)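 Viability of cells (500 per well) is scored by luminescent CellTiter-Glo at 48 hr post-dosing. Eleven-point titrations are normalized to DMSO and empty controls and reduced to AUC values.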

[10] = BET inhibitor-based combinations targeting novel dependencies in MECOM-rearranged (r) AML: OCI-AML3 cell line (AID 2202232); conditions: Potency: OCI-AML3 viability; note: series mostly up to about 46 µM; nearly all actives have a fitted effect of over 35% in size
Summary of the method: as §1

[11] = BET inhibitor-based combinations targeting novel dependencies in MECOM-rearranged (r) AML: MV-4-11 cell line (AID 2202233); note: nearly all actives have a fitted effect of over 45% in size
Summary of the method: (§2)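 Using pin-tool transfer, drugs were added in 11 doses to cells (500/well), incubated 48 hr, and assessed with CellTiter-Glo. Z-AUC is a mean-centring transformation applied separately to each screened line.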

[12] = BET inhibitor-based combinations targeting novel dependencies in MECOM-rearranged (r) AML: HNT-34 cell line (AID 2202234); note: nearly all actives have a fitted effect of over 35% in size
Summary of the method: as §2

[13] = BET inhibitor-based combinations targeting novel dependencies in MECOM-rearranged (r) AML: UCSD-AML1 cell line (AID 2202235); note: series mostly up to about 46 µM; nearly all actives have a fitted effect of over 40% in size
Summary of the method: as §2

[14] = BET inhibitor-based combinations targeting novel dependencies in MECOM-rearranged (r) AML: AML-191 cell line (AID 2202236; note: nearly all actives have a fitted effect of over 35% in size)
Summary of the method: as §1

Chain of Cellular tumor antigen p53 (Homo sapiens) (P04637 whole entry, looked up): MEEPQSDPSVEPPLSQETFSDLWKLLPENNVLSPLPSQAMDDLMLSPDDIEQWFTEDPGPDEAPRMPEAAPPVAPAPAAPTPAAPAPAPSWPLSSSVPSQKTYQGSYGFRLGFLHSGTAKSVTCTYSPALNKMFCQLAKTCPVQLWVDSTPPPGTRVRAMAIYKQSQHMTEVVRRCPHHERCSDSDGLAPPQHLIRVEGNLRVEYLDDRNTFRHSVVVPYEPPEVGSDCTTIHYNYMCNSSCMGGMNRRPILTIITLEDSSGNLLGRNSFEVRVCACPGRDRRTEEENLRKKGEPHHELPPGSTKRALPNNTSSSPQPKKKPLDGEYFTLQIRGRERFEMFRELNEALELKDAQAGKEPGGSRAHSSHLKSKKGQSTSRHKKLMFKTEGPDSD

## COc1ccc(/C=C/C(=O)O[C@@H]2[C@@H](O)[C@@H](O)[C@H](O[C@@H]3C=C(CO)[C@H]4[C@H](O[C@@H]5O[C@H](CO)[C@@H](O)[C@H](O)[C@H]5O)OC=C[C@H]43)O[C@H]2C)cc1O
[1]
  activation: -6.87%
[2]
  Potency: inactive

## COC(=O)C1=CO[C@@H](O[C@@H]2O[C@H](CO)[C@@H](O)[C@H](O)[C@H]2O)[C@@H]2[C@@H](C)[C@@H](O)C[C@H]12
[1]
  activation: -11.5%
[2]
  Potency: inactive

## COc1cc(N2CCOCC2)ccc1Nc1ncc(F)c(Nc2ccccc2NS(C)(=O)=O)n1
[1]
  Potency: 9.53 µM (active)
[2]
  Potency: inactive

## O=C(/C=C/N1C[C@@H]2C[C@@H]1CN2c1ccccn1)c1ccccc1O
[1]
  activation: -4.33%
[2]
  Potency: inactive

## C[C@H](NCc1ccc(OCc2ccccc2F)cc1)C(N)=O
[1]
  activation: 11.5%
[2]
  Potency: inactive

## COc1ccc([C@@H]2OC[C@H]3[C@@H]2CO[C@@H]3c2ccc(OC3OC(CO)C(O)C(O)C3O)c(OC)c2)cc1OC (stereo not given in full)
[1]
  activation: 10.7%
[2]
  Potency: inactive

## Oc1ccc(O)cc1
[1]
  activation: 17.5% and -0.402%
[3]
  Potency: 11.3 µM (active)
[4]
  Potency: 4.49 µM (active)
[5]
  Potency: 0.794 µM (active)
[6]
  Potency: 11.3 µM (active)

## Cc1c(Cc2ccc3ccccc3n2)c2cc(F)ccc2n1CC(=O)O
[1]
  activation: -10%
[3]
  Potency: 3.18 µM (active)
[2]
  Potency: inactive
[7]
  Potency: inactive

## Fc1ccc2nc(CCC#Cc3ccccn3)cn2c1
[1]
  activation: 2.68%
[2]
  Potency: inactive

## CC(=O)N[C@@H](CC(=O)O)C(=O)N[C@@H](CCC(=O)O)C(=O)N[C@H](C(=O)N[C@@H](CC(=O)O)C(=O)Nc1ccc2c(C)cc(=O)oc2c1)C(C)C
[1]
  Potency: 13.5 µM (active)
[3]
  Potency: inactive
[2]
  Potency: inactive
[7]
  Potency: inactive

## COc1c(C(C)C)c(O)c(O)c2c1C(OC)[C@H]1OC(=O)[C@@]23CCCC(C)(C)[C@H]13 (stereo not given in full)
[1]
  activation: -1.79%
[3]
  Potency: inactive
[4]
  Potency: 6.97 µM (active)
[8]
  Potency: 15.6 µM (active)
[7]
  Potency: 2.82 µM (active)

## N#Cc1cc(F)cc(-c2nc(-c3ccccn3)no2)c1
[1]
  activation: -12.4%
[2]
  Potency: inactive

## CCOC(=O)N1CCC(CN(Cc2ccc(Cl)cc2)Cc2ccc([N+](=O)[O-])s2)C1 (stereo not given)
[1]
  activation: 6.21%
[3]
  Potency: inactive
[5]
  Potency: 10 µM (active)
[8]
  Potency: inactive
[7]
  Potency: inactive

## O=C(O)CCc1nccc2c1[nH]c1ccccc12
[1]
  activation: 8.93%
[2]
  Potency: inactive

## COc1cc2c(cc1NS(=O)(=O)c1ccc(Br)cc1C)n(C)c(=O)n2C
[1]
  activation: -22.3%
[3]
  Potency: inactive
[5]
  Potency: 31.6 µM (active)
[8]
  Potency: 20.1 µM (active)
[6]
  Potency: inactive

## O=S(=O)(O)c1ccc2cc(N=Nc3cc(S(=O)(=O)O)c4cccnc4c3O)ccc2c1
[1]
  activation: -29.8% and -2.86%
[3]
  Potency: inactive
[5]
  Potency: inactive
[8]
  Potency: inactive
[7]
  Potency: inactive
[9]
  viability: 95.4%
[10]
  Potency: inactive
[11]
  Potency: inactive
[12]
  Potency: inactive
[13]
  Potency: inactive
[14]
  Potency: inactive

## CC[C@@H](Nc1c(Nc2cccc(C(=O)N(C)C)c2O)c(=O)c1=O)c1ccc(C)o1
[1]
  activation: -1.43%
[2]
  Potency: inactive

## CC(C)c1ccc2c(c1)CCC1[C@](C)(C(=O)O)CCC[C@]21C (stereo not given in full)
[1]
  activation: 9.82%
[3]
  Potency: inactive
[4]
  Potency: inactive
[7]
  Potency: inactive
[6]
  Potency: inactive

## C/C=C(\C)C(=O)OC1C(C)C2(O)C(C=C(CO)CC3(O)C(=O)C(C)=CC32)C2C(C)(C)C12OC(C)=O (stereo not given)
[1]
  activation: 8.93%
[2]
  Potency: inactive

## O=C(O[C@H]1[C@@H]2C=CO[C@@H](O[C@@H]3O[C@H](CO)[C@@H](O)[C@H](O)[C@H]3O)[C@@H]2[C@@]2(CO)O[C@@H]12)c1ccc(O)c(O)c1
[1]
  activation: -2.68%
[2]
  Potency: inactive

## CC(CNS(=O)(=O)C(C)C)c1ccc(-c2ccc(C#N)cc2)cc1 (stereo not given)
[1]
  activation: -9%
[2]
  Potency: inactive

## O=C(/C=C/c1ccc(O)c(O)c1)O[C@@H]1[C@@H](O)[C@H](OC2CCCCC2O)O[C@H](CO)[C@H]1O (stereo not given in full)
[1]
  activation: 2.29%
[3]
  Potency: inactive
[4]
  Potency: 5.51 µM (active)
[8]
  Potency: inactive
[7]
  Potency: 3.98 µM (active)
